Bioassay records as filed in PubChem.
Rows were chosen to be rich in hits. Some 6.5% of all compounds tested hit in one or more screens of this group.
VACV Venus inh: vaccinia inhibition (Venus reporter); Vaccinia virus Venus reporter expression, fluorescence; Potency, µM (titrated, usually from 36.5 µM), without a hit: at the top dose activity change, negative = inhibition, most hits filed as inhibitors; hit rate 0.46% among 330,000; AID 720580; calls by dose curve; tested in A549 cells; also: potency is read from the fitted curve at half-maximal effect; nearly all actives have a fitted effect of over 30% in size
Marburg entry inh: Marburg virus entry inhibition | AID 540276 | hit rate 1.8% among 300,000 | Marburg virus pseudotyped entry inhibition, cell reporter | Potency, µM (highest dose often 37.8 µM), inactives show top-dose activity change, negative = inhibition, most hits filed as inhibitors; calls by dose curve; tested in HEK293 cells; also: potency is read from the fitted curve at half-maximal effect
LASV entry inh: Lassa virus entry inhibition | Lassa virus pseudotype entry inhibition, cell reporter | AID 540256 | Potency, µM (doses to about 37.9 µM), without a hit: top-dose activity change, negative = inhibition, hits mostly inhibitors | hit rate 1.2% among 300,000; calls by dose curve; tested in HEK293 cells; also: potency is read from the fitted curve at half-maximal effect; nearly all actives have a fitted effect of over 50% in size
FMDV antiviral: antivirals against foot and mouth disease virus; AID 1159524; Potency, µM (highest dose often 57.9 µM), for inactives: at the highest dose activity change, negative = inhibition, most hits filed as inhibitors; hit rate 1.2% among 410,000; FMDV antiviral cell-based qHTS; calls by dose curve; tested in HEK293T cells; also: read-out not given here; potency is read from the fitted curve at half-maximal effect; nearly all actives have a fitted effect of over 45% in size
Vaccinia mCherry: inhibitors of vaccinia virus infection (mCherry reporter signal); Vaccinia virus mCherry reporter infection, fluorescence; Potency, µM (doses to about 36.5 µM), for inactives: top-dose activity change, negative = inhibition, most hits filed as inhibitors; hit rate 0.63% among 310,000; AID 720579; calls by dose curve; tested in A549 cells; also: potency is read from the fitted curve at half-maximal effect; nearly all actives have a fitted effect of over 35% in size
HCMV antiviral: human cytomegalovirus inhibition. HFF cells, HCMV-luciferase reporter, 72 h; active compounds read low. activity change, negative = inhibition, % at 57.5 µM. hit rate 4.5% among 410,000. AID 1259415; in the data active = activity change below about -60%; inconclusive = no clear call, values can overlap the other calls; inactive = above about -39%
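Compounds were evaluated in HFFs infected with an HCMV luciferase reporter virus (MOI 1 PFU/cell). Luciferase in lysates collected 72 h post infection served as the replication measure.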
* hit, by the source's call; i = inactive; ? = inconclusive; nt = no result given; [ ] = another dose, or the depositor's remark. % is scaled to controls: 0 for no effect and ±100 for the full control effect.

SMILES	VACV Venus inh	Marburg entry inh	LASV entry inh	FMDV antiviral	Vaccinia mCherry	HCMV antiviral
COc1ccccc1C(=O)Nc1ccc(NC(=O)c2cccs2)cc1	?	nt	1%[46.1 µM]	-25%	?	-25
COc1ccc(-n2ccnc(NCCc3ccccc3)c2=O)cc1OC	-12%	nt	0%[46.1 µM]	-25%	-23%	-2
CCSc1nc(-c2ccccc2)c2cc(Cl)ccc2n1	3%	0%	0%	-12%	-15%	12
Cc1ccc(Cl)cc1NC(=O)OCCN(C)C(=O)Nc1cc(Cl)ccc1C	nt	nt	nt	nt	nt	-32
CCN1C=C(Cc2cccs2)C2=C(C1)C(c1cccs1)C(C#N)=C(N)O2 (stereo unspecified)	-14%	?	-24%	20µM*	i	-36
Cc1ccc(N2CC(NC(=O)c3ccc(S(=O)(=O)N4CCCC4)cc3)CC2=O)cc1 (stereo unspecified)	-7%[7.34 µM]	nt	-4%[46.1 µM]	-11%	-2%[7.34 µM]	-8
COc1ccc(-c2cc(-c3cccs3)c(C#N)c(SCC(=O)NCc3ccco3)n2)cc1	nt	0.46µM*	?	18%	nt	nt
O=C(CCS(=O)(=O)Cc1ccccc1)Nc1nc2c(s1)CCCC2	?	?	?	nt	-28%	-61*
COC(=O)[C@H]1[C@H](CO)[C@H]2Cn3c(cccc3=O)[C@@H]1N2CC1CC1	nt	nt	nt	nt	nt	-10
COC(=O)C(=C/C(C)=C/c1cccs1)C(=O)OC	-14%	?	?	28µM*	-17%	-26
COc1cc(CCN2C(=O)NC(c3ccccc3)C(C(C)=O)=C2C)cc(OC)c1OC (stereo unspecified)	nt	6%[14.2 µM]	nt	nt	nt	nt
CCCc1nc2c(C)ccc(C)c2c(N)c1CC	nt	9.2µM*	-24%	-21%	nt	-2
CC1CC(NC2=NCCS2)CC(C)(C)C1 (stereo unspecified)	-24%	?	-9%	-23%	i	-66*
COc1ccc(CC(=O)OCC(=O)N2N=C(c3ccccc3)CC2c2ccc(OC)cc2)cc1 (stereo unspecified)	-20%	?	-8%	4%	-12%	-9
CC(N)C(=O)c1ccco1 (stereo unspecified)	-26%	27%	0%	-18%	nt	-68*
CCOC(=O)CN(c1sc(C)c(C)c1C(=O)OCC)S(=O)(=O)c1ccc(C)cc1	-11%	nt	nt	13%	-9%	-65*
O=C(c1ccccc1)N1CCN(CCc2ccncc2)CC1	-8%	24%[46.1 µM]	-9%[46.1 µM]	0%	-8%	-2
O=C(Nc1cccnc1)c1ccc(COc2ccccc2Br)cc1	nt	2%	nt	-30%	nt	-25
O=C(NC1CCCCC1)C1CCC(=O)N(Cc2cccc(C(F)(F)F)c2)C1 (stereo unspecified)	-9%	-8%	0%	-19%	-3%	-61*
CCc1nn(CC(=O)NCCN2CCN(C)CC2)c(=O)c2cc3occc3n12	?	16%	-7%	-18%	nt	-104*
Cc1ccc(-c2csc3ncnc(Sc4nnc(CN5CCCCCC5=O)o4)c23)cc1	nt	?	?	14µM*	nt	-70*
CCCCNC(=S)NC(=O)c1ccc([N+](=O)[O-])cc1	-11%	?	-10%	31%	nt	-1
COc1ccc(NC(=O)c2cnc(SC)n2-c2ccc(F)cc2)c(OC)c1	-7%	13µM*	?	?	i	9
COc1cccc(NC(=O)c2cc(Cl)nnc2Cl)c1	?	?	?	-15%	6.3µM*	24
S=C(NCc1ccccc1)Nc1cccc2cnccc12	-16%	?	nt	?	-17%	-87*
SMILES	VACV Venus inh	Marburg entry inh	LASV entry inh	FMDV antiviral	Vaccinia mCherry	HCMV antiviral
CCc1ccccc1NC(=O)N1CC(CC)Oc2ccc(Cl)cc21 (stereo unspecified)	-2%	nt	?	-17%	9%	-61*
COc1ccc(S(=O)(=O)N2CCN(CCCOc3ccc(F)cc3)CC2)cc1OC	-23%	10µM*	?	?	-9%	?
COc1ccc(-c2nnc(SCC(=O)Nc3cccc(C(F)(F)F)c3)s2)cc1	-8%	nt	-14%[46.1 µM]	5%	-11%	1
CC1(C)Cc2c(sc3c2c(N)nc(=S)n3Cc2ccccc2)CO1	nt	nt	nt	nt	nt	-31
CCOc1ccccc1N1CC(c2nc3ccccc3n2CCCOc2ccccc2)CC1=O (stereo unspecified)	-12%	?	?	-24%	-22%	14
CCCN(CCC)c1nc(-c2ccccn2)nc2ccccc12	?	?	?	?	4.5µM*	-100*
Cc1ccc2nc(SC(C)C(=O)Nc3cccc([N+](=O)[O-])c3)[nH]c2c1 (stereo unspecified)	?	?	-11%	?	-22%	-67*
CC(C)c1ccc(NC(=O)c2ccc3oc(=O)c(S(=O)(=O)c4ccc(F)cc4)cc3c2)cc1	-7%	?	26%[46.1 µM]	?	-6%	71
COC(=O)[C@@H]1CCCN1C(=O)c1c(OC)cc(=O)n2c1CCN(Cc1ccc3cccnc3c1)CC2	-11%	nt	nt	2%	-1%	nt
O=C1/C(=C/c2ccncc2)SC(=S)N1Cc1ccccc1	-7%	11µM*	-26%	?	-12%	-73*
Cc1cccc(C(=O)N[C@H]2CC[C@@]34CCCN3C(=O)CCC[C@H]4[C@H]2Cc2ccccc2)c1	nt	nt	nt	nt	nt	-27
Cc1ccc(-c2nnc(Nc3ccc(O)cc3)c3ccccc23)cc1S(=O)(=O)N1CCCCC1	?	nt	1%[46.1 µM]	-7%	?	-90*
CCCOc1ccc(CSc2nc3ccccc3[nH]2)cc1	?	?	24%[14.3 µM]	-4%	?	-92*
CCN(CC)C(=O)c1ccc2nc3ccccc3nc2c1	?	25%	21%	45%	2.2µM*	-95*
CCOC(=O)c1c(NC(=O)CSc2cn(CCNC(=O)c3ccc(OC)c(OC)c3)c3ccccc23)sc2c1CCCC2	-24%	?	-12%[46.1 µM]	0%	-17%	-19
O=C(NCc1ccccn1)c1cnn(-c2nccc(-c3ccccc3F)n2)c1C1CC1	-3%	nt	nt	14%	-19%	nt
O=C(c1ccccc1F)N1C[C@@H]2[C@H](c3ccccc31)[C@H](CO)N2C(=O)c1ccccc1	nt	nt	nt	nt	nt	-5
CCc1c(-c2ccc(Cl)cc2)ncn1Cc1cccc(-c2ccccc2)c1	?	nt	nt	?	?	-35
C1=CN2CC=Cc3cc(/C=C/c4ccnc5ccccc45)cc(c32)C1	169%	nt	nt	nt	-5%	nt
Clc1ccccc1Nc1nnc(-c2ccncc2)s1	-9%	?	5µM*	?	i	?
Cc1ccc2c(c1)sc1nc(-c3cc4ccccc4oc3=O)cn12	0%	nt	16%[46.1 µM]	0.32µM*	-2%	-79*
CCC(Nc1ccc(-c2nc(-c3ccco3)no2)cc1[N+](=O)[O-])c1ccccc1 (stereo unspecified)	-6%	9%[46.1 µM]	17%[46.1 µM]	10%	-8%	12
Cc1cc(C)c2nc(NNC(=O)c3ccc(S(=O)(=O)N4CCc5ccccc5C4)cc3)sc2c1	?	?	16µM*	-16%	16µM*	-97*
O=C(NC1CCCc2c1cnn2-c1ccccc1F)c1ccncc1 (stereo unspecified)	-29%	nt	nt	?	?	-84*
O=C(OCc1nnc(-c2ccc([N+](=O)[O-])cc2)o1)c1ccc(F)c(S(=O)(=O)N2CCOCC2)c1	-3%	6%[46.1 µM]	1%	-13%	-5%	-67*
